In all, about 53,000 sequences went through this assay and about 3,700 (7%) were called active.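 How the source made its calls: active means gene knockdowns whose robust z-score for IL-1 alpha signal is at least 2 or at most -2, so actives lie on both sides; inactive means the rest.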 Shown is part of a subset that was picked to be rich in actives.
Assay: Components of the Cytosolic LPS Sensing Pathway: Gene Identification via Genome-wide siRNA Screen;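 further: robust z of the log signal after scaling to non-targeting control siRNA wells of the plate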
Details: RAW264.7 macrophages, IL-1a HTRF, actives lie on both sides, screened at 100 nM (by protocol), cells primed 5 h with Pam3CSK4 first
Method in brief: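 Read-out: IL-1a HTRF on supernatant, divided by plate negative-control median ×100, log-transformed and converted to robust z-score. Cells were RAW264.7 given 100 nM siRNA, Pam3CSK4-primed 5 hours, then LipidA-transfected 24 hour.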

| Sequence | z-score |
| --- | --- |
| CCCUCCUAUUAGCGCAUUUTT against Osbpl2 | -0.239 (inactive) |
| GCUUAUCAUCUCCAGACAGTT against Svop | -0.144 (inactive) |
| CGUGCCAUAAUACACUAUCTT against Gng5 | 2.79 (active) |
| GGAGACGAGAGGAUCCUCUTT against Chga | -1.56 (inactive) |
| GGUCACCACUCCAUAUUCUTT against Vsir | -0.561 (inactive) |
| GGACACUUCCAAACUGACCTT against Tiparp | -1.43 (inactive) |
| GGAAAAGUAUUGGUAGACGTT against Steap4 | -1.73 (inactive) |
| GGCUCCAACAUAGAAAUGATT against Tpbpa | 0.38 (inactive) |
| GGAAACAAGAAGAACGAUGTT against Camk2a | 1.47 (inactive) |
| GGUAACUGUUACACAAAUCTT against Tmem161b | -0.291 (inactive) |
| GGAGCUUCAAGGUCUGUCGTT against Tmc6 | -2.65 (active) |
| CCUAUCUUCCUGAAUACAUTT against Aqp7 | 2.71 (active) |
| GGUGUCAGAAGCAGUGUAUTT against Treml1 | 0.459 (inactive) |
| GGAAGAGGACAACCAGCUCTT against Cd82 | 0.59 (inactive) |
| GGAGCCUGUCUUUUAUUGATT against Olfr938 | 0.0765 (inactive) |
| GGGAGAUUCAUUUUCCCAGTT against Rnf43 | 0.0663 (inactive) |
| CGGGAUAGCUGUCCUGUUATT against Mrps14 | 0.127 (inactive) |
| GGUUCUGGAAGAAGAAAAGTT against Irgq | 1.31 (inactive) |
| CCAAAAGAGUUUUACAGGGTT against Lhx9 | -0.119 (inactive) |
| GGAACACACCAUCAUCCAGTT against H2-Ea | 1.29 (inactive) |
| GCCCGGUCCUUUACUACAUTT against Sdk1 | 0.595 (inactive) |
| GGAGUACGACUACUACGGUTT against Sfrp5 | 0.83 (inactive) |

| Sequence | z-score |
| --- | --- |
| CUACUUCGAGAACAUGGGUTT against Tpgs1 | -0.749 (inactive) |
| GGUGUUAAGUCACAAAAUGTT against Meis2 | 1.59 (inactive) |
| GGUUUAUGAGCUCUACGCCTT against Tmem11 | -0.843 (inactive) |
| GGCAUCAACAGAAUAACCATT against Tomm34 | -1.31 (inactive) |
| GGAGAAGAGCCUUCUCAAGTT against Srsf4 | 2.05 (active) |
| GCUUGGUGGGUUUGUUGAUTT against Slc28a1 | -0.113 (inactive) |
| GCAAAUGAGAGGUCUGUUGTT against Olfr1024 | -2.52 (active) |
| GGAAACAGUAGAAGAUGAGTT against Fam220a | 0.151 (inactive) |
| CCACUAUUAAACUUCUCAATT against Pex3 | 0.32 (inactive) |
| GCUAUACGAAGACUUCAGCTT against Hdhd3 | 0.972 (inactive) |
| GCUUGAAUCCGAUUUGUUATT against Gramd1c | 0.296 (inactive) |
| GGAAUACCACAUGCUUUUGTT against Ldah | -0.288 (inactive) |
| GGCACUGUUGUGGCUGAAATT against Coro1a | 1.47 (inactive) |
| GGAGCAGAUGAGAUCCAAGTT against Cdc42se1 | -0.256 (inactive) |
| GCCACUUCACAGCAAGCUATT against Cdk2ap1 | 3.27 (active) |
| GGGCGAAGAUACAAGUGACTT against Tnp2 | -1.76 (inactive) |
| GGUGAUUAGCAAUCAUCAGTT against Zfp942 | -0.295 (inactive) |
| GGAGAUGGCCACCUAUUUGTT against Csnk1g2 | -0.325 (inactive) |
| GCUCAUGGACCAACCUAUGTT against Olfr1180 | 0.501 (inactive) |
| CCAGGUGUACCUUACGUUGTT against Eif4ebp2 | 1.05 (inactive) |
| GCAGGCAUCGUGUUUACCATT against Cdh20 | 1.86 (inactive) |
| GGAUCCAACAAAUGUUAUUTT against Ccdc92 | 2.06 (active) |

| Sequence | z-score |
| --- | --- |
| GCAACCUGCAGGCAGUAACTT against Nolc1 | 0.207 (inactive) |
| GGCUCAAAGACUGAAUCCCTT against Recql4 | 0.309 (inactive) |
| GGCUAUGUAGAUCUUGUCATT against Cyb5r1 | -1.09 (inactive) |
| GGGUCAGUGUGGAGAGUACTT against Col13a1 | 0.679 (inactive) |
| GCCACAUCAGAUGAAGUCCTT against Ppm1e | -2.26 (active) |
| GCAAAUGUCUCGGAAAGAATT against Cdk11b | -2.18 (active) |
| GGUAUGGAUGAAGAACUAGTT against Pdhb | 1.62 (inactive) |
| GGUGAUACCAUCACUUUGATT against Mark2 | 0.173 (inactive) |
| GCUACCAUUUGAUCAGUUUTT against Entpd1 | 0.665 (inactive) |
| GGAAUAUGACUACAUGAAATT against Calu | -0.0124 (inactive) |
| GGAUUGUAAUAAUGGAGCCTT against H2-M10.4 | 2.94 (active) |
| GGAUAAACCCUACGUUCUATT against Slc44a4 | 0.658 (inactive) |
| GGCAAUGUUUUUCUUGUUGTT against 9330132A10Rik | -1.12 (inactive) |
| GGUGUUUGUUCGGAAGCUCTT against Pes1 | -0.345 (inactive) |
| GCCUGAUACCUUGAAGGAATT against Qpctl | -0.382 (inactive) |
| CGUAGCUGUAAUUCUUCAGTT against Pcdhgb2 | 2.02 (active) |
| GGUCUUUGUUAAGAAUCCUTT against Myo1f | -0.496 (inactive) |
| GGCUCUGAACAGCAUUGACTT against Mdfi | -0.521 (inactive) |
| GGAAAUACCCUGAUAGCCATT against Etl4 | 0.215 (inactive) |
| GGCCAAAGUACUUUGUUCCTT against Pdpr | 3.63 (active) |
| GCAACUCAACCUCAACCAUTT against Lrrc8e | -0.597 (inactive) |
| GGCAACAUCACUGAGUAUCTT against Glg1 | 0.57 (inactive) |

| Sequence | z-score |
| --- | --- |
| GGGAAGGAAUAUGAUGGGCTT against Sik3 | -0.704 (inactive) |
| CGAGUUCAUCAAAAAGGAATT against Kansl1l | 0.708 (inactive) |
| GCCAUUUAUUGAAACUCGCTT against Becn1 | -0.905 (inactive) |
| GGAUGUGAUGAAGUUGGCCTT against Olfr78 | -1.96 (inactive) |
| CCUCUGCUACUCUUAUUGUTT against Ttn | -0.523 (inactive) |
| GCGAUUGAGAGGCUACACUTT against Pigb | 0.402 (inactive) |
| CCACCUGACUUUUGGAAGATT against Coro1b | -1.8 (inactive) |
| CCAUUAAAAACCCAGAGGATT against Lyve1 | 0.0705 (inactive) |
| GAAGCUGUCCAAGUACGAGTT against Atoh7 | -0.299 (inactive) |
| CCUGUUUCAGUCAUUAGUGTT against Slc22a2 | 2.6 (active) |
| GCACAAAUUUGGUAGUGUUTT against Nup50 | -1.53 (inactive) |
| AGAACGGAACCAUAGGGAATT against Cmc2 | -0.897 (inactive) |
| GGAAUGGUAUCAGACUUCUTT against Tarm1 | 1.54 (inactive) |
| GGGAAAGAUUCAUGUUACUTT against Mug2 | -0.804 (inactive) |
| GGGCAAAAUCGUGUCAAGCTT against Dpp9 | 0.253 (inactive) |
| CCGAAGUCAACUAAACUUATT against Rmc1 | 0.732 (inactive) |
| GGAGAAUAAGCAAAUCCUUTT against Cfap20dc | -0.937 (inactive) |
| GGGAAAGGGUUUUUUAUUCTT against Slc1a1 | -0.177 (inactive) |
| CCGACCUGAAGACCUUACATT against Tmem18 | -0.501 (inactive) |
| GGAAGCUGAAGGUUUGCCATT against Wipi2 | -0.529 (inactive) |
| GGAGAACAUGGAGACUAUUTT against Ramp1 | -0.756 (inactive) |
| CGAGGAGAAUUUGUAAUGATT against Etfrf1 | -0.554 (inactive) |

| Sequence | z-score |
| --- | --- |
| GCACAGAGGUCAGUUAAAGTT against St8sia3 | 1 (inactive) |
| GCAUCUCAAGACGAUGGAUTT against Akap8l | 2.3 (active) |
| GGACAUGAAAGAAACGGUGTT against Bbc3 | -0.282 (inactive) |
| GGUUUAAGAAUGAAGUGGATT against Mtmr3 | -1.18 (inactive) |
| CCACCGAAAUCCUUAUUUUTT against Ppargc1a | 0.522 (inactive) |
| GGUCUUCCAAGAAAAAGGCTT against a | 1.07 (inactive) |
| GCAGAUACUGAGAUGCUAUTT against Dkk4 | 2.24 (active) |
| GGUUUUGUGGGAAGAGUCATT against Ccdc163 | -2.99 (active) |
| GGCAAAGAAGGAGAAAGUATT against Cd209c | -2.06 (active) |
| GGAUCAAGGAGGAUUUCAATT against Tprg | 2.38 (active) |
| CCUGGAUGCAUGGUUAUUATT against Cyp2ab1 | 2.69 (active) |
| GGGCUCCUUCCUUGAAAAGTT against Dclre1c | 0.365 (inactive) |
| GGUGGAGAAAUCUGCUAAUTT against Lta4h | 1.99 (inactive) |
| GCAGAGAGAUACAUUAAAGTT against Adam10 | 1.16 (inactive) |
| GCUUAUGUCGAAUGAUAGCTT against Id2 | -4.22 (active) |
| GCAUCCUUCUGAGUUGAUGTT against Tollip | -1.02 (inactive) |
| GGUUUUAUUUGGGAUUAGCTT against Arfgap2 | 0.327 (inactive) |
| GGACCUGAGUUAGGAGAAUTT against Zfp105 | -2.06 (active) |
| CCGUUUCAUUUCAGGGAGGTT against Phf1 | 0.307 (inactive) |
| GGUGAAGAAAGUCAAGAAGTT against Spi1 | -2.46 (active) |

— PubChem BioAssay AID1508600 (Functional Genomics Laboratory (NCATS/FGL), 2020)
